Shown are actives, neighbours in structure and some others; about 4.7% of the full set was active somewhere.
ADAM10 inh: human ADAM10 inhibitors, primary screen, biochemical, QFRET, HTS | Disintegrin and metalloproteinase domain-containing protein 10 (Homo sapiens), O14672 | recombinant ADAM10, EDANS/DABCYL FRET peptide cleavage, 3 h | inhibition, % at 7 µM | actives 0.62% (n = 370,000);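 active means inhibition above a per-campaign cutoff equal to the mean of compounds falling between control-based bounds plus 3 SD, cut at about 20% in these data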;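 further: 0% = DMSO wells while the 100% control is not disclosed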
MPTP inh: mitochondrial permeability transition pore inhibitors, primary screen, biochemical, isolated mouse mitochondria, absorbance | Ca2+ swelling absorbance, 30 min | inhibition, % at 10 µM | actives 1.4% (n = 360,000) | AID 602449, 2012;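 active means inhibition of 50% or more, scaled per plate between neutral and stimulator controls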;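 further: 0% = DMSO wells given calcium and 100% = 1 mM EGTA wells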
ADAM17 inh: ADAM17 inhibitors, primary screen, biochemical, QFRET; AID 720648, 2013; inhibition, % at 6.95 µM; actives 0.83% (n = 370,000); recombinant ADAM17, EDANS/DABCYL FRET peptide cleavage;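 active means inhibition above the mean of compounds lying between control limits plus 3 SD, set per campaign, cut at about 8.5% in these data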;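 further: 0% = DMSO-only wells as the low control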
Target sequence (P78536 215-824 limits assumed): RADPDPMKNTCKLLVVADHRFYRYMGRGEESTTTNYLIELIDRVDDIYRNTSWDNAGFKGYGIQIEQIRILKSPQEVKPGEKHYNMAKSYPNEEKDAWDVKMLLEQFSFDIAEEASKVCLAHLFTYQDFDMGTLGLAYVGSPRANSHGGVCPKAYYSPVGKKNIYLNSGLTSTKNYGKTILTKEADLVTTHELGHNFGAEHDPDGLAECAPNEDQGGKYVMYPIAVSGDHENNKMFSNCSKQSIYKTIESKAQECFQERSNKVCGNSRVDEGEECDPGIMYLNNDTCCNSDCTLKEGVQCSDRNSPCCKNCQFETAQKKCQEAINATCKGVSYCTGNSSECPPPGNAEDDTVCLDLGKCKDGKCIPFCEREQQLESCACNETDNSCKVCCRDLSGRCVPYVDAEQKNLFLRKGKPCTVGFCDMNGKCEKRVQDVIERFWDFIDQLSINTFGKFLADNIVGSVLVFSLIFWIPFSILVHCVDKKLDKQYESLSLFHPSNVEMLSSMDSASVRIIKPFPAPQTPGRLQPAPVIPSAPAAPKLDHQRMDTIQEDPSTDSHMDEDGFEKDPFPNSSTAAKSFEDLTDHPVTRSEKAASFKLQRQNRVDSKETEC
Pemphigus Ab inh: inhibitors of pemphigus antibody binding to DSG3, primary screen, biochemical, bead-based, flow cytometry, scFv-GFP; AID 588358, 2011; DSG3-coupled beads, scFv-anti-DSG3-GFP binding; hits give low values; Desmoglein-3 (Homo sapiens), P32926; actives 0.48% (n = 310,000); binding (percent of control), % at 10 µM;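 active means binding more than 3 SD below its plate's average and above zero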;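 further: hits lower antibody fragment binding to DSG3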
KLK7 zymogen act: proKLK7 zymogen activators, primary screen, biochemical, fluorescence intensity | actives 0.9% (n = 370,000) | activation, % at 7 µM | AID 652039, 2013 | purified proKLK7, EDANS-DABCYL substrate fluorescence; 100% is mature enzyme control, 0% vehicle;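 active means activation above the mean of all tested compounds plus 3 SD, computed per campaign excluding outliers beyond control limits, cut at about 13% in these data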
rCAG RNA binder: binders of r(CAG) RNA repeats, primary screen, biochemical, fluorescence; inhibition, % at 3 µM; AID 651821, 2012; actives 1.3% (n = 370,000); r(CAG) RNA repeat, TO-PRO-1 dye displacement fluorescence;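 active means inhibition above the plate cutoff, the mean of all test compounds on that plate plus 3 SD, cut at about 35% in these data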;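 further: 0% = DMSO alone and 100% = 100 µM mitoxantrone as full dye displacement; higher means more dye released from RNA so lower well fluorescence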
rCAG bind conf: small molecules binding CAG repeat RNA – biochemical, fluorescence, confirmation; shares compounds with rCAG RNA binder; r(CAG) RNA repeat, TO-PRO-1 dye displacement fluorescence; inhibition, % at 3 µM; actives 70% (n = 4,300);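 active means inhibition above a per-plate cutoff, the mean inhibition of sample wells plus 3 SD, cut at about 35% in these data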;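 further: loss of TO-PRO-1 fluorescence as compound displaces dye from 1x1 AA loop RNA; 0% = DMSO only wells and 100% = 100 µM mitoxantrone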
dCAG dye counter: displacement of TO-PRO-1 from CAG DNA duplex, counter-screen for rCAG RNA repeat binder project, biochemical, fluorescence, TO-PRO-1 dye, d(CAG) DNA oligo; d(CAG) DNA oligo TO-PRO-1 dye displacement; actives 94% (n = 4,300); inhibition, % at 3 µM; shares compounds with rCAG RNA binder; AID 652068, 2013;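 active means inhibition above its plate's cutoff, the mean test-well inhibition plus 3 SD, cut at about 4.8% in these data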;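 further: 0% = DNA dye mix with DMSO and 100% = 100 µM mitoxantrone; hits displace the dye from DNA and so lower well fluorescence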
DNA CAG DR: inhibitors of DNA CAG/GTC TO-PRO-1 complex, dose response, counter-screen for rCAG RNA repeat binder project, biochemical, fluorescence, TO-PRO-1 dye; shares compounds with rCAG RNA binder; DNA CAG/GTC duplex TO-PRO-1 dye displacement fluorescence; IC50, µM; actives 20% (n = 250); AID 686960, 2013; in the data active means IC50 below about 10 µM
Active calls of the source: *; i = inactive; ? = inconclusive; / = no result given.

SMILES	ADAM10 inh	MPTP inh	ADAM17 inh	Pemphigus Ab inh	KLK7 zymogen act	rCAG RNA binder	rCAG bind conf	dCAG dye counter	others
CCOC(=O)[C@@]12CCCC3=C1N(CCC3)C(=O)[C@H]2CC(=O)NCc1cccc(C(F)(F)F)c1	2	/	-2	/	0	-2	/	/
Cc1ccccc1NC(=S)/C(=C(\[O-])c1ccc(C)c([N+](=O)[O-])c1)[n+]1ccccc1	-2	-2	0	112	1	7	/	/
CCOC(=O)C1CCCN(c2nc3ccccc3nc2NS(=O)(=O)c2ccc(C)cc2)C1 (centres undefined)	-39	2	-13	?	1	62*	58*	15*
CCOc1ccc(/C=C/c2[nH]c(=O)[nH]c(=O)c2[N+](=O)[O-])cc1	-1	0	0	91	1	39*	16	7.0*
Cc1ccc(-n2nc3c(c2NC(=O)c2ccc4c(c2)OCO4)CS(=O)(=O)C3)c(C)c1	6	-1	0	101	0	-1	/	/
Cc1ccc(C(=O)NNC(=O)c2ccccc2)cc1S(=O)(=O)N1CCCCC1	-9	-1	-7	109	0	3	/	/
O=C(O)CC(Cc1ccc(Cl)cc1)C(=O)Nc1cc(Cl)ccc1Cl (centres undefined)	4	-1	2	118	-1	40*	27	4
CC(=O)c1cccc(S(=O)(=O)N2CCN(CCOc3ccccc3)CC2)c1	-14	-1	-3	98	-1	3	/	/
COc1ccc(/C=C2\SC(=S)N(NS(=O)(=O)c3ccccc3)C2=O)c(OC)c1	-13	2	-7	104	0	39*	74*	34*	DNA CAG DR=i
O=C(O)c1ccc(N/N=C/c2ccc(-c3ccc(Cl)cc3Cl)o2)cc1	-16	9	-8	93	-1	92*	84*	51*
Cc1ccc(S(=O)(=O)NC(=O)c2ccc(-c3ccc(C)c4ccccc34)o2)cc1	i	3	i	101	-19	77*	73*	28*	DNA CAG DR=8.4*
COc1ccc(S(=O)(=O)N(C)C[C@@H]2OCc3cn(nn3)CCCC(=O)N([C@H](C)CO)C[C@H]2C)cc1	-11	-1	-6	/	0	-1	/	/
O=C(CSc1nc2sc3c(c2c(=O)n1-c1ccc(Cl)cc1)CCC3)Nc1ccc(C(=O)O)cc1	-13	/	-6	/	0	58*	52*	22*
CCCCNC(=S)NNC(=O)c1cc(-c2cccnc2)nc2ccccc12	-56	3	-15	98	1	43*	32	7.7*
N#Cc1ccc(N2C(=O)[C@@H]3C(C(=O)C(c4ccccc4)c4ccccc4)=NN[C@@H]3C2=O)cc1	1	2	1	118	0	61*	34	12*
O=C(OCc1cnc(Cl)s1)c1ccccc1Cl	2	-2	-1	105	0	0	/	/
CCOC(=O)Cc1cc(=O)n2[nH]cc(-c3cccc(Br)c3)c2n1	-174	-4	-56	106	0	67*	53*	17*
Cc1ccc(C(=O)NC2CCCCN(Cc3cccc(F)c3)C2=O)cc1 (centres undefined)	11	/	1	/	0	-1	/	/
CCSc1c([N+](=O)[O-])c(=O)n(-c2ccccc2)c2ccccc12	3	3	2	94	0	2	/	/
CCCCC[C@@H](C)N1C[C@H](COCc2ccccc2)Oc2cc(N3CC[C@H](N(C)C)C3)ccc2S1(=O)=O	-4	4	3	/	0	6	/	/
CCOc1ccc(-n2c(=S)sc3c(=O)[nH]c(SCC(=O)NCc4ccco4)nc32)cc1	2	1	0	101	0	47*	41*	12*
COC(=O)C1=C(C)N(Cc2cccc(C(F)(F)F)c2)C(=NCC2CC2)NC1c1cccc(F)c1 (centres undefined)	-5	/	-4	/	0	7	/	/
CC(C)(C)NC(=O)C1(C)CCC(=O)N1CC(F)(F)F (centres undefined)	-7	0	-6	/	0	1	/	/
CCOC(=O)Nc1ccc2c(c1)N(CCCN(C)C)c1ccccc1CC2	-5	-3	1	106	1	-8	/	/
O=C(c1nc[nH]c1C(=O)N1CCc2ccccc2C1)N1CCc2ccccc2C1	0	1	0	105	0	-3	/	/
SMILES	ADAM10 inh	MPTP inh	ADAM17 inh	Pemphigus Ab inh	KLK7 zymogen act	rCAG RNA binder	rCAG bind conf	dCAG dye counter	others
Cc1ccc(C(=O)Nc2cccc(C(F)(F)F)c2)cc1NC(=O)c1[nH]cnc1C(N)=O	-3	0	-3	101	0	5	/	/
O=S(=O)(Nc1nc2ccccc2nc1NCCN1CCOCC1)c1cccc(Cl)c1	-29	0	-6	99	1	49*	53*	10*	DNA CAG DR=>30
CSc1nc(NCCOCCO)c2sc3nc(-c4ccco4)c4c(c3c2n1)CCC4	-87	-3	-25	106	-4	52*	38*	18*	DNA CAG DR=i
O=C(O)c1ccccc1NS(=O)(=O)c1ccc(N/N=C/c2ccc(O)c(O)c2)c([N+](=O)[O-])c1	12	6	7	102	0	92*	91*	70*
C[C@H]1CN([C@@H](C)CO)C(=O)c2cccc(NC(=O)Nc3ccc(F)cc3)c2O[C@@H]1CN(C)Cc1ccc(C(=O)O)cc1	2	0	-2	100	0	16	/	/
CC1(C)CC(=O)C2=C(C1)N1C(=C(C#N)C2c2ccc(Cl)cc2)N=C(N)c2ccccc21 (centres undefined)	-13	1	-2	108	-2	10	/	/
N/C(=N\N=C\c1cccs1)SC1CC(=O)N(c2ccc(Br)cc2)C1=O (centres undefined)	17	2	8	136	0	38*	70*	25*	DNA CAG DR=>30

From PubChem
